Composite z-score and z-score data for five molecules are collected here from PubChem BioAssay.

Structures are written as SMILES. Calls of active or inactive are those of the source. Unless noted, no rule for the calls is given here.

A short description of assay [1]: anti-His antibody binders, primary screen, artefact control for SMM control protein annotation, biochemical, small-molecule microarray, 635 nm fluorescence (AID 1128).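 Also: score merges feature fluorescence with signal-to-noise for each printed compound spot.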 To be noted: anti-His Alexa647 antibody binding, higher = more signal.
The test system of assay [2] is Human papillomavirus type 1a E7 protein (residues 1-88). Briefly: HPV1a E7 small-molecule binders, primary screen, biochemical, small-molecule microarray, residues 1-88, 635 nm (AID 1129). Particulars: small-molecule microarray binding, fluorescence 635 nm; higher = more signal.
Assay [3] addresses Focal adhesion kinase 1 (Homo sapiens) (UniProt Q05397). The assay can be described thus: small-molecule microarray binders of FAK, primary screen, biochemical, 635/667 nm fluorescence, BSA, DTT (AID 1130).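 Also: composite of spot emission at 667 nm and signal to noise over triplicate slides.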 Particulars: PTK2 binding, 635 nm fluorescence, higher = more signal.
The subject of assay [4] is Fibrinogen (Alexa647-labelled). Briefly: fibrinogen binders on compound microarrays, profiling panel, artefact control for SMM control-protein annotation, biochemical, small-molecule microarray, 635/667 nm fluorescence (AID 1131).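 Also: z-score merges 667 nm fluorescence with per-spot signal-to-noise over triplicate slides.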 Particulars: fibrinogen-A647 binding fluorescence, higher = more signal.
In assay [5] the target is Follistatin (Homo sapiens) (UniProt P19883). Briefly: follistatin binders on small-molecule microarrays, primary screen, biochemical, small-molecule microarray, 635/667 nm fluorescence (AID 1132). To be noted: FST binding, 635 nm fluorescence, higher = more signal.
Sequence of Follistatin (Homo sapiens) (P19883 whole entry, looked up): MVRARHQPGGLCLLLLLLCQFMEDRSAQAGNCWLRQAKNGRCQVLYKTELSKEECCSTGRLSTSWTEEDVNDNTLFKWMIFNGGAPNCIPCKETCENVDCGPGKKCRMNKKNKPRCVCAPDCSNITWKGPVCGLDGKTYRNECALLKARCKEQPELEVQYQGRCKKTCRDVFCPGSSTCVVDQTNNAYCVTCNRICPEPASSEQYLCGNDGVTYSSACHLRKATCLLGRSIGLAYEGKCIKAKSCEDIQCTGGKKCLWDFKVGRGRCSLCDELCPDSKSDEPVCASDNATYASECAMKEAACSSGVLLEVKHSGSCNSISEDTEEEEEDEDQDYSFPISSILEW
Assay [6] addresses Fibroblast growth factor 2 (Homo sapiens) (UniProt P09038). The assay can be described thus: FGF2 binders on small-molecule microarrays, primary screen, biochemical, small-molecule microarray, 635/667 nm fluorescence (AID 1133). Particulars: small-molecule microarray binding, FGF2, fluorescence 635/667; higher = more signal.
Assay [7] in a line: mitochondrial membrane potential change in A549 cells, profiling panel, cell-based, JC-1 fluorescence, basal, 24 h, 100 nL (AID 1138).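 Also: A549 lung adenocarcinoma cells under basal conditions with no added stimulus; test concentration not given here.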 Particulars: higher = more signal.
Assay [8] deals with Lefty1. The assay can be described thus: Lefty1 binders on small-molecule microarrays, primary screen, biochemical, small-molecule microarray, 635/667 nm fluorescence (AID 1139). Particulars: small-molecule microarray binding, fluorescence 635/667; higher = more signal.
Assay [9] has as its system wheat germ agglutinin (Triticum aestivum), Alexa647-labelled. Briefly: wheat germ agglutinin binders on compound microarrays, profiling panel, artefact control for SMM control-protein annotation, biochemical, small-molecule microarray, 635/667 nm fluorescence (AID 1140).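 Also: score merges 667 nm feature emission with signal to noise over triplicate slides.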 Particulars: WGA-A647 binding, 635 nm fluorescence, higher = more signal.
Assay [10] deals with Luciferin 4-monooxygenase (Photinus pyralis) (UniProt P08659). The assay can be described thus: firefly luciferase enzyme inhibitors, primary screen, biochemical, luminescence, purified enzyme, 2006 set (AID 1141).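 Also: cell-free assay with purified firefly luciferase at 100 ng per well in PBS; test concentration not given here.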 To be noted: SteadyGlo luminescence, 30 min, higher = more signal, called active from +8 up or from −8 down.
Sequence of Luciferin 4-monooxygenase (Photinus pyralis) (P08659 whole entry, looked up): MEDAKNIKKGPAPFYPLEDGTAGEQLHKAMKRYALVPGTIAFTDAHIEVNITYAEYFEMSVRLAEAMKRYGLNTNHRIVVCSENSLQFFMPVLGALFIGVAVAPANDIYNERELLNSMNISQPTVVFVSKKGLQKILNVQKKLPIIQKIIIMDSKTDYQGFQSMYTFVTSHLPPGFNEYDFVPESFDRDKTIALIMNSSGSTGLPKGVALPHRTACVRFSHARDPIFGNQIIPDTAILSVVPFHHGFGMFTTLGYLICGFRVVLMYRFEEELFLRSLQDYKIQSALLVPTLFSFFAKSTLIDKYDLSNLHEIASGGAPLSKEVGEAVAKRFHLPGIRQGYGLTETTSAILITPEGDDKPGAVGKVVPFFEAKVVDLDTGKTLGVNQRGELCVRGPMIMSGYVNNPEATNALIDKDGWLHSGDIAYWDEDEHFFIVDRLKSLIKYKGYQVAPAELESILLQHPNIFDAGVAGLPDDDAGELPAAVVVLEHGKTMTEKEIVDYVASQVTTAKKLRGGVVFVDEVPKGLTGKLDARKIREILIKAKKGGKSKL
Assay [11] concerns Wnt5a (protein binding on small-molecule microarray). Briefly: Wnt5a binders on small-molecule microarray, primary screen, biophysical, 635/667 nm fluorescence (AID 1142).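 Also: fluorescence read at 667 nm with signal to noise per printed feature.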 Particulars: 635 nm fluorescence, higher = more signal.
A short description of assay [12]: cell viability in Huh7 cells, primary screen, cytotoxicity control for HCV replication inhibitor project, CellTiter-Glo luminescence, basal, 48 h (AID 1143).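 Also: Huh7 hepatoma cells carrying a hepatitis C replication reporter with no stimulus; test concentration not given here.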 Particulars: Huh7 HCV replicon, higher = more signal, called active from +8 up or from −8 down. On the technique in general: ATP-based viability assays read luminescence as a measure of living cells.
A short description of assay [13]: P. aeruginosa biofilm formation inhibitors, primary screen, PAO1 strain, BacTiter-Glo luminescence, LB-PBS (AID 1144). Particulars: 12 h, higher = more signal.
Assay [14] can be described thus: CREB reporter modulators without forskolin, primary screen, cell-based, PC12, CRE-LacZ reporter, unstimulated (AID 1145). Particulars: no forskolin, luminescence, 4.5 h, higher = more signal, called active from +8 up or from −8 down.
Assay [15] in a line: CREB reporter modulators under forskolin, primary screen, cell-based, PC12, CRE-LacZ reporter, forskolin-stimulated (AID 1146).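 Also: PC12 cells with 6xCRE LacZ reporter stimulated by forskolin 10 µM; beta-galactosidase reporter signal reflecting CREB driven transcription.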 To be noted: luminescence, 4.5 h, higher = more signal, called active from +8 up or from −8 down.
The target in assay [16] is Streptavidin (Streptomyces avidinii) (UniProt P22629). The assay can be described thus: streptavidin binders on small-molecule microarray, primary screen, artefact control for SMM compound annotation, biophysical, 635/667 nm fluorescence (AID 1147).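 Also: signal reflects streptavidin binding to arrayed compounds as a control protein.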 Particulars: streptavidin binding, higher = more signal.
Sequence of Streptavidin (Streptomyces avidinii) (P22629 whole entry, looked up): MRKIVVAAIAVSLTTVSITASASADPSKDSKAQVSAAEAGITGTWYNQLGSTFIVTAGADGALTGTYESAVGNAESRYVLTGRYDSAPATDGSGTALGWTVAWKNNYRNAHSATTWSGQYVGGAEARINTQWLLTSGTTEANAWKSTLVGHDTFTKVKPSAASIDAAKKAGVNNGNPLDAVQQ
Assay [17] is described as follows: small-molecule binders of probe aInhba, primary screen, biochemical, small-molecule microarray, 635/667 nm fluorescence (AID 1148).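 Also: score merges 667nm spot fluorescence with signal-to-noise for antibody binding to printed compounds.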 To be noted: higher = more signal.
In assay [18] the target is Torsin-1A (Homo sapiens) (UniProt O14656). Briefly: torsin A binders from cell lysate, primary screen, small-molecule microarray, wild-type, 635/667 nm (AID 1149). To be noted: COS7 hTOR1A-WT lysate, 635 nm fluorescence, higher = more signal.
Sequence of Torsin-1A (Homo sapiens) (O14656 whole entry, looked up): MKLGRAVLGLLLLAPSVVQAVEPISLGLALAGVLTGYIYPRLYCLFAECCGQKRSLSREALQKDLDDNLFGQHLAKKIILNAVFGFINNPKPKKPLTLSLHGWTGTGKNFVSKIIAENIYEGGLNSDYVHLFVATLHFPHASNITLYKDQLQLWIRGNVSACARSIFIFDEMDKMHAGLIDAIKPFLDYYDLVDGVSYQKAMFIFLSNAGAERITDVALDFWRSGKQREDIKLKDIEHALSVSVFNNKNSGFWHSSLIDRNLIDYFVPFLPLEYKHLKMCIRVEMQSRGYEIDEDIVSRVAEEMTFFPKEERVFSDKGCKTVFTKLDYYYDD
For assay [19] the target is unchanged. The assay can be described thus: small-molecule binders of mutant TOR1A in lysate, primary screen, cell lysate, small-molecule microarray, COS7 lysate, 635/667 nm fluorescence (AID 1150).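 Also: score pools 667 nm emission and signal to noise measuring lysate protein binding.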 To be noted: COS7 hTOR1A mutant lysate, 635 nm fluorescence, higher = more signal.
Assay [20] relates to Sonic hedgehog protein (Shh). Briefly: small-molecule binders of Shh protein, primary screen, biochemical, small-molecule microarray, 635/667 nm fluorescence (AID 1151).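 Also: Shh protein binding to compounds spotted on small-molecule microarray slides; score combines spot fluorescence intensity with signal-to-noise across triplicate slides.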 Particulars: small-molecule microarray binding, 635 nm fluorescence; higher = more signal.

Sequence of Fibroblast growth factor 2 (Homo sapiens) (P09038 whole entry, looked up): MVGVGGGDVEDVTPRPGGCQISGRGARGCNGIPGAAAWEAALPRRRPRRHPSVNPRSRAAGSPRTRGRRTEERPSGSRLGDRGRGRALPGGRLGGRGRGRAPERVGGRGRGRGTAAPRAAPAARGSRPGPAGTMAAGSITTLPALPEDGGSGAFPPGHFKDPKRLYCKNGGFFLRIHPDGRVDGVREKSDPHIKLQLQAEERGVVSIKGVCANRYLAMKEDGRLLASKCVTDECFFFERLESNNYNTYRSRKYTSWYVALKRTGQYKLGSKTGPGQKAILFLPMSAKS
Sequence of Focal adhesion kinase 1 (Homo sapiens) (Q05397 whole entry, looked up): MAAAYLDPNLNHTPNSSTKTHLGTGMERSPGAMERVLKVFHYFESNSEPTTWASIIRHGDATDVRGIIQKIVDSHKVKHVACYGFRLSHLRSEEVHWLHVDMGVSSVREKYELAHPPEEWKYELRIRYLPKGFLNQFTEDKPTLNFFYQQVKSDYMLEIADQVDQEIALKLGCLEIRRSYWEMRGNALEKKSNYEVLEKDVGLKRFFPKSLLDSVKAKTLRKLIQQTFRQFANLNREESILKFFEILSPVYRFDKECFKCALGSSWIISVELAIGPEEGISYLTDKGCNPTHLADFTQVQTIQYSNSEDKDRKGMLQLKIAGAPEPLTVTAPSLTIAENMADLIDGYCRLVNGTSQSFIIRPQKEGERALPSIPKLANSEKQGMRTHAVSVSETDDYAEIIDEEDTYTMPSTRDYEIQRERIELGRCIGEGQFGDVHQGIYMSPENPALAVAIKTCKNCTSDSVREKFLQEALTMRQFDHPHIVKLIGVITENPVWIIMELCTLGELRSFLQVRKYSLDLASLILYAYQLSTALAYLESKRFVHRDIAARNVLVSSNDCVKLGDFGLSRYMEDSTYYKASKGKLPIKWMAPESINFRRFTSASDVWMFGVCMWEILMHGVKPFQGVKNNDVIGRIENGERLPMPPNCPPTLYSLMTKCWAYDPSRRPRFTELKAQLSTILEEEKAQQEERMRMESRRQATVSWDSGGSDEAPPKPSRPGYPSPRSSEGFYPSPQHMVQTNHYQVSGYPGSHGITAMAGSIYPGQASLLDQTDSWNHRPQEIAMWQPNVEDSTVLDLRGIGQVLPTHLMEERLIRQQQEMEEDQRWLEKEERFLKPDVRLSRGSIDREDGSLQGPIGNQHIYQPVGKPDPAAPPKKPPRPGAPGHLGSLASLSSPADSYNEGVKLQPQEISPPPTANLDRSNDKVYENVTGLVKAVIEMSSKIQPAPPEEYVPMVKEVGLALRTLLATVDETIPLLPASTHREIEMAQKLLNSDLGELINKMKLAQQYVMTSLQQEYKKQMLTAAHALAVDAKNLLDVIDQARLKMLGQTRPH

`COC(=O)[C@H](C)NC(=O)CCC1CC(OC(=O)NCc2cccc3ccccc23)CC2(CCCC(COC(=O)NCC(c3ccccc3)c3ccccc3)O2)O1` (stereo not given in full): the composite z-score in assay [1] amounted to 1.04; in assay [2], 1.15; in assay [3] it was 0.713; in assay [4], 0.665; in assay [5], 0.376; in [6] it was 0.227. Besides, the composite z-score in assay [8] is 0.554; in assay [9] it was 0.661; in assay [11], 0.345; in assay [16], -0.244; in [17] it was -0.11; in [18] it was 0.113. In addition, the composite z-score in [19] came out at 0.452; in assay [20], 0.759. Besides, the z-score in assay [7] is 1.17; in assay [10], 1.22 (inactive); in [12], -0.145 (inactive); in assay [13] it was -0.155 (inactive); in assay [14], -0.437 (inactive); in assay [15], 2.17 (inactive).
For the molecule `CCCNC(=O)OC[C@H]1O[C@H](CCON=C(C)CCN2CCCc3nc(C)c(C)cc32)C=C[C@@H]1Oc1ccc(OC)cc1`, the composite z-score came out at 1.4 in assay [1]; 1.09 in [2]; 0.664 in [3]; 0.808 in assay [4]; 0.585 in assay [5]; 0.499 in assay [6]. Moreover, the composite z-score in assay [8] was 0.252; in assay [9] it was 0.625; in assay [11] it was 0.146; in [16], 0.668; in assay [17], 0.0028; in assay [18] it was 0.182. Further, the composite z-score was -0.0347 in [19] and 0.368 in [20]. In addition, the z-score in assay [7] was 1.85; in assay [10], 0.326 (inactive); in assay [12], -2.37 (inactive); in assay [13], -0.489 (inactive); in assay [14], 2.72 (inactive); in assay [15] it was 0.367 (inactive).
For `CCC=CCCC(OC(=O)c1ccc(Br)cc1)C1=CCCCC1=O` (stereo not given), the composite z-score in [1] is 0.164; in [2], 1.17; in assay [3], 0.408; in assay [4], -0.997; in assay [5], 1.11; in [6], 0.584. In addition, the composite z-score in [8] was 0.876; in assay [9], 0.485; in [11], -0.0451; in assay [16] it was 0.148; in assay [17], -0.195; in [18], 1.08. Moreover, the composite z-score stood at 1.87 in assay [19] and 1.46 in assay [20]. Also, the z-score in assay [7] was -0.158; in assay [10], 0.0771 (inactive); in assay [12], -1.29 (inactive); in assay [13], 1.45 (inactive); in assay [14], -0.158 (inactive); in [15], 3.09 (inactive).
Take `CC(C)=CCCC(C)=CCON=C1C[C@@H](O)[C@@H](O)[C@@H]2[C@@H]3C(=O)N(c4ccc(F)cc4F)C(=O)[C@@H]3CC[C@H]12`: the composite z-score was 1.33 in assay [1]; 1.21 in assay [2]; 0.631 in assay [3]; 0.333 in assay [4]; 0.705 in assay [5]; 0.256 in [6]. Also, the composite z-score was 0.515 in [8]; 0.335 in assay [9]; -0.112 in assay [11]; 0.0534 in assay [16]; -0.0178 in assay [17]; -0.37 in assay [18]. Moreover, the composite z-score in [19] is 0.171; in assay [20], 1.01. For the same molecule, the z-score in assay [7] is -0.63; in [10], 0.443 (inactive); in [12], -5.27 (inactive); in [13], -0.206 (inactive); in [14], -1.2 (inactive); in assay [15], -0.358 (inactive).
As to `CO[C@H]1COC(=O)[C@H](C)NC(=O)CC=C[C@@H](C)[C@H](OC)COC(=O)[C@@H](OCc2ccccc2)C=C[C@@H]1C`, the composite z-score was -0.435 in assay [1]; -0.611 in assay [2]; -0.329 in assay [3]; 0.029 in assay [4]; 1.21 in assay [5]; 0.618 in [6]. For the same molecule, the composite z-score in [8] was 0.529; in assay [9], -1.25; in assay [11], -0.0911; in [16], -0.697; in assay [17], -0.0791; in assay [18], 0.57. The composite z-score in assay [19] is -0.0163; in assay [20] it was 0.683. For the same molecule, the z-score in assay [7] was 0.805; in [10], -0.231 (inactive); in [12], 0.382 (inactive); in assay [13], 0.213 (inactive); in assay [14], 0.971 (inactive); in assay [15] it was -0.262 (inactive).
